This is part of a sample that, as a whole, favours compounds with a hit. Of some 83,000 tested, about 20% had one in any assay.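 Step 1: grow cells in 96-well plates. Step 2: add test compound at a single concentration. Step 3: incubate 48 h. Step 4: record percent growth.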 Values without a mark were called inactive. Activity calls are given as the source filed them. The calls were made as follows: active = growth percent below 10; inactive = the rest.

What all share (test): NCI-60 one-dose screen, 48 h (100 = growth as untreated, 0 = no growth, -100 = all killed)
What all share (conditions): 10 µM unless noted

Assay [1] relates to SR leukemia.
Assay [2] has as its system RPMI-8226 leukemia.
The subject of assay [3] is OVCAR-8 ovarian.
Assay [4] concerns OVCAR-5 ovarian.
Assay [5] relates to OVCAR-4 ovarian.
Assay [6] relates to SK-OV-3 ovarian.
Assay [7] relates to IGROV1 ovarian.
Assay [8] has as its system OVCAR-3 ovarian.
Assay [9] has as its system HS 578T breast.
The test system of assay [10] is NCI/ADR-RES ovarian.
The test system of assay [11] is T-47D breast.
Assay [12] relates to BT-549 breast.
The test system of assay [13] is MDA-MB-435 melanoma.
For assay [14], the system named is SW-620 colon.
For assay [15], the system named is MCF7 breast.
In assay [16] the test system is HCT-116 colon.
Assay [17] relates to HCC-2998 colon.
For assay [18], the system named is KM12 colon.

Regarding `COc1nc2c(cc1S(=O)(=O)c1ccccc1)CCc1c-2cnn1-c1ccc(Cl)cc1`, the growth in assay [1] was 80.7%; in assay [2] it was 93.3%; in assay [3], 104%; in [4], 85.5%; in [5] it was 90.4%; in assay [6], 95.5%. Further, the growth in assay [7] is 100%; in [8], 111%; in assay [9], 82%; in assay [10], 89.9%; in assay [11] it was 83.2%; in [12], 109%. The growth is 90.8% in assay [13]; 93.1% in assay [14]; 95.2% in assay [15]; 88.1% in [16]; 92.9% in [17]; 109% in [18].

For `CCOC(=O)c1ccc2c(c1)nc(/C=C/c1ccc(Cl)cc1)n2-c1cc(C(C)(C)C)[nH]n1`, the growth in assay [1] is 52.2%; in assay [2], 52.3%; in [3] it was 38.5%; in assay [4], 110%; in assay [5], 38.3%; in assay [6], 43.3%. The growth in assay [7] was 15.4%; in [8], 22.2%; in assay [9], 51.3%; in assay [10], 68%; in assay [11], 56.2%; in assay [12] it was 57.4%. The growth in assay [13] is 62.7%; in assay [14] it was 64.9%; in assay [15], 42.4%; in assay [16], 52%; in [17], 88.4%; in assay [18], 54%.

For `Oc1c(Cl)cc(Cl)cc1CNc1nccnn1`, the growth in assay [1] was 93.5%; in assay [2] it was 105%; in [3] it was 108%; in [4], 101%; in assay [5] it was 106%; in assay [6], 107%. In addition, the growth is 96.3% in assay [7]; 92.1% in [8]; 114% in assay [9]; 98.5% in [10]; 105% in [11]; 105% in [12]. The growth was 99.3% in assay [13]; 102% in assay [14]; 99.2% in [15]; 98.1% in assay [16]; 98.6% in [17]; 93.1% in [18].

`CCCCCCCCCCCCCCCC(=O)OCC1OC(n2cnc3c(=S)nc(N)[nH]c32)C(OC(=O)CCCCCCCCCCCCCCC)C1OC(=O)CCCCCCCCCCCCCCC` (centres undefined): the growth in [1] is 11.4%; in assay [2] it was 30.1%; in assay [3], 55.8%; in assay [4], 52.1%; in [5] it was 78.3%; in assay [6], 20.8%. The growth in [7] is 77.1%; in [8], 50%; in assay [9], 119%; in assay [10], 39.4%; in assay [11], 41.3%; in assay [12] it was 53%. Also, the growth in assay [13] is 59.3%; in assay [14], 78.6%; in assay [15], 35%; in [16] it was 32.6%; in [17] it was 53.6%; in assay [18], 71%.

`Nc1cccc(-c2nc3sccn3c2-c2ccnc(NCCCNS(=O)(=O)c3ccc(C(F)(F)F)cc3)n2)c1`: the growth in [1] is 15.5%; in assay [2], -29.7% (active); in assay [3], 7.14% (active); in assay [4], 40.9%; in assay [5], -1% (active); in assay [6] it was 23.8%. Besides, the growth in assay [7] is 4.78% (active); in assay [8] it was 6.08% (active); in assay [9] it was 12.3%; in assay [10], 0.058% (active); in assay [11], -16.9% (active); in [12], 0.811% (active). The growth was -14.8% (active) in assay [13]; 12.7% in assay [14]; 2.11% (active) in [15]; 3.07% (active) in [16]; 18.1% in assay [17]; 1.52% (active) in assay [18].

As for `C=CC[N+]1(CCO)CCN=C1CCCCCCCCCCCCC` (centres undefined), the growth in [1] was -39.7% (active); in assay [2] it was -39.5% (active); in assay [3], -74.3% (active); in assay [4] it was -94.9% (active); in assay [5], -25.9% (active); in [6] it was -48.6% (active). The growth was -82% (active) in assay [7]; -84.4% (active) in assay [8]; -36.5% (active) in assay [9]; -62% (active) in assay [10]; -39.2% (active) in assay [11]; -10.2% (active) in assay [12]. In addition, the growth in assay [13] is -78.1% (active); in assay [14], -72.3% (active); in [15], -72.3% (active); in [16], -95.1% (active); in [17], -91.1% (active); in assay [18] it was -83.2% (active).

As to `O=c1c(/C=C/c2ccco2)nnc(SCCN2CCOCC2)n1/N=C/c1ccc([N+](=O)[O-])cc1`, the growth in assay [1] is 33.6%; in assay [2], 67%; in assay [3], 94%; in [4] it was 103%; in assay [5], 97.2%; in assay [6], 95%. Also, the growth is 82.8% in assay [7]; 108% in [8]; 96.9% in [9]; 101% in [10]; 68.2% in assay [11]; 94.6% in assay [12]. Moreover, the growth in assay [13] was 97.4%; in assay [14], 104%; in [15] it was 31%; in [16], 95%; in [17], 93.1%; in assay [18], 92%.

In the case of `O=C(/C=C\c1cccc([N+](=O)[O-])c1)c1ccccc1`, the growth in assay [1] was 12.7%; in [2], 0.104% (active); in [3], 74.1%; in assay [4], 111%; in [5], 54.4%; in assay [6], 115%. For the same molecule, the growth was -53% (active) in assay [7]; -83% (active) in assay [8]; 86.5% in assay [9]; 83.6% in assay [10]; -5.11% (active) in assay [11]; 90.1% in [12]. Also, the growth is 65.7% in assay [13]; -30.1% (active) in assay [14]; -9.56% (active) in [15]; -68.3% (active) in [16]; 10.9% in assay [17]; -49.7% (active) in [18].

These data come from PubChem BioAssay (NCI).
